# WRN inhibitor: blocks human WRN helicase; Q14191; WRN helicase unwinding, fluorescent forked duplex, kinetic; Potency, µM (doses to about 114 µM), inactives show at the top dose activity change, negative = inhibition, hits mostly inhibitors; 0.46% of 360,000 active; AID 651768; also: % is scaled to controls: 0 for no effect and ±100 for the full control effect; nearly all actives have a fitted effect of over 55% in size
#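 Fluorescence dequenching readout, ex 525 nm/em 598 nm, kinetic mode: forked duplex DNA (100 nM final) with adjacent fluorophore and quencher unwound by WRN (20 nM final) with 2 mM ATP. Compound preincubation 15 min, room temperature.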
# Pol kappa inh: DNA polymerase kappa (human) inhibition. Q9UBT6. purified Pol kappa, fluorescent DNA synthesis assay, 10 min. Potency, µM (highest dose often 107 µM), for inactives: top-dose activity, negative = inhibition, most hits filed as inhibitors. 0.53% of 400,000 active. AID 588579; also: % is scaled to controls: 0 for no effect and ±100 for the full control effect
#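 10 nM Pol kappa preincubated 15 min at room temperature with compounds, then reaction started with substrate at 50 nM final. Fluorescence read kinetically at 0 and 10 min; buffer-only wells served as negative control.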
# POLH inh: DNA polymerase eta (human) inhibition. Q9Y253. Potency, µM (top dose mostly 114 µM), for inactives: at the top dose activity change, negative = inhibition, hits mostly inhibitors. 1.2% of 390,000 active. recombinant Pol eta, fluorescent DNA replication assay. AID 588591; also: % is scaled to controls: 0 for no effect and ±100 for the full control effect
#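 Pol eta (10 nM) was preincubated with compounds for 15 min at room temperature, after which fluorescent replication substrate (50 nM final) was added to start the reaction. Fluorescence was read kinetically at 0 and 10 min.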
# Pol iota inh: inhibitors of human DNA polymerase iota | AID 588590 | Pol iota fluorescent replication assay, 10 min | Q9UNA4 | 1% of 390,000 active | Potency, µM (top dose mostly 115 µM), for inactives: top-dose activity, negative = inhibition, usual class: inhibitors
#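 Fluorescent replication assay read twice, at 0 min and 10 min after adding 50 nM (final) substrate. Enzyme (10 nM) and compounds were first incubated 15 min at room temperature; enzyme-free buffer wells were negative controls.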
# POLB inh: blocks human DNA polymerase beta activity; Pol beta primer extension/strand displacement, fluorescence kinetic; Potency, µM (series often up to 114 µM), for the others: top-dose activity change, negative = inhibition, usual class: inhibitors; 1.3% of 340,000 active; also: % is scaled to controls: 0 for no effect and ±100 for the full control effect
#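 Preincubation: enzyme (10 nM) with compound, 15 min, RT. Reaction: substrate added to 50 nM final. Reads: 0 and 10 min. Analysis: normalized, Hill fit.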
# FEN1 inh: inhibitors of human flap endonuclease 1. P39748. Recombinant FEN1 flap cleavage, fluorescence, 15 min. Potency, µM (highest dose often 114 µM), inactives show at the top dose activity change, negative = inhibition, most hits filed as inhibitors. 0.35% of 390,000 active. AID 588795; also: % is scaled to controls: 0 for no effect and ±100 for the full control effect; nearly all actives have a fitted effect of over 65% in size
# Target sequence (P39748 whole entry, looked up): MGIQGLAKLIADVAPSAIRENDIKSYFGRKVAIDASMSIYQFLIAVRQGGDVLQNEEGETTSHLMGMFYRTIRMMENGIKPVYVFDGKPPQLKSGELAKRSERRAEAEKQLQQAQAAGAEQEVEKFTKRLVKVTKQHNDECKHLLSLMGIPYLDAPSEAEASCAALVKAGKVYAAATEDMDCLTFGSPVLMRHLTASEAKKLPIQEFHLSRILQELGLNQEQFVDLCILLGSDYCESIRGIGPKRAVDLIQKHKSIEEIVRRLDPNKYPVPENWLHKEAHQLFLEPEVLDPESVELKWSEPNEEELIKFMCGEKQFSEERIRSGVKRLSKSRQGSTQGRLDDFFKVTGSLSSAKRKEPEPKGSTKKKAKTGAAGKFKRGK
#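 Concentration–response screening of FEN1 (10 nM): 15 min compound preincubation at room temperature, reaction started with 50 nM substrate and read at 0 and 15 min. Corrected, normalized data were fitted by a four-parameter Hill equation.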
# * = called active by the depositor; u = inconclusive; x = not tested or not shown; [ ] = another dose, or the depositor's remark. Only some compounds are listed: those with a hit (about 2.4% of all), similar ones and a draw of the others. Calls follow the shape of the dose curve; as a rule, active = well fitted curve in the direction sought with a large enough effect; inconclusive = small, poorly fitted or top-dose-only effect, or another doubt; inactive = no such curve, though single readings can be large; an effect the other way counts as inactive or inconclusive. Potency is read from the fitted curve at half-maximal effect.
SMILES,WRN inhibitor,Pol kappa inh,POLH inh,Pol iota inh,POLB inh,FEN1 inh
CCN(CC)S(=O)(=O)c1ccc(OC)c(NC(=O)/C=C/c2ccco2)c1,-8%,-9%,79µM*,u,-21%,-18%
O=S(=O)(Nc1c(O)ccc2ccccc12)c1cccc2ccccc12,22µM*,-5%,-10%,92%,x,u
COc1ccccc1Cn1c(C2CC(=O)N(c3ccccc3OC)C2)nc2ccccc21 (stereo not drawn),x,-11%,-21%,7%,-3%,0%
Cn1c(=O)c2c(nc(SCC(=O)NCc3ccc4c(c3)OCO4)n2Cc2ccc(Cl)cc2)n(C)c1=O,-11%,-44%,89µM*,u,-17%,-11%
CC(=O)Nc1cccc(NC(=O)Cc2cccs2)c1,-1%[11.6 µM],-20%,35µM*,u,-13%,13%
Cc1ccc2c(=O)c(C(=O)c3ccccc3)cn(CC(=O)Nc3ccc4c(c3)OCCO4)c2n1,x,2%,u,u,u,-2%
NNC(=O)c1cc(O)c(O)c(O)c1,-16%[57.1 µM],56µM*,-1%,u,3.2µM*,22µM*
COc1ccccc1CNC(=O)Cc1ccc(Br)cc1,-23%,-7%,-8%,5%,5%,1%
COc1ccc(C(=O)CSc2nnc(-c3ccco3)n2C)cc1,4%,-6%,-1%,7%,25%,-6%
CN1C(=O)c2ccccc2Sc2ccc(NC(=O)NCc3cccc(Cl)c3)cc21,x,-6%,-12%,32%,-15%,12%
COc1cc(-c2nc3ccccn3c2/N=C/c2ccccc2)ccc1O,-15%,-8%[60.1 µM],-21%,u,-4%,2%
CCCCC1=CC2=CC(=O)C(C)(OC(=O)c3cnc4ccccc4n3)C(=O)C2=CO1 (stereo not drawn),x,x,x,x,50µM*,x
C#CCOCCOCCOCCNc1nc(N2CCN(C(=O)Cn3cc(CCCN=C(N)N)nn3)CC2)nc(N2CCN(C(=O)[C@H](C)n3cc(CCCN=C(N)N)nn3)CC2)n1,1%,u,-15%,u,40µM*,0%
Fc1cccc(-c2nnn3c2nc(NCCc2ccccc2)c2ccccc23)c1,x,3%,-13%,28%,15%,0%
Oc1ccc(Br)cc1C1C=C(c2ccc3c(c2)OCO3)NC(c2ccc(Br)cc2)N1 (stereo not drawn),x,-6%,x,u,x,-6%
Cc1cc(NC(=O)CSc2ncnc3sccc23)no1,-11%,-2%,-7%,0%,11%,-13%
CCN(c1ccc(N=Cc2c(O)n(Cc3ccc(OC)cc3)c(=O)c3ccccc23)cc1)C(C)C,40µM*,-8%,-6%,77%,1%,-27%
NC(N)=NCCC[C@H](NC(=O)[C@H](Cc1ccccc1)NC(=O)[C@@H]1CCCN1C(=O)[C@H](CO)NC(=O)[C@H](Cc1ccccc1)NC(=O)CNC(=O)[C@@H]1CCCN1C(=O)[C@@H]1CCCN1C(=O)[C@@H](N)CCCN=C(N)N)C(=O)O,x,-10%[60.1 µM],x,x,x,x
Cc1ccc(-c2nn3c(C)nnc3s2)cc1NC(=O)c1ccc(Br)o1,-1%,12%,-6%,-22%,-1%,1%
COc1ccc(/C=C2\CCn3c2nc2cc(C(=O)O)ccc2c3=O)cc1O,u,-35%,18µM*,u,25µM*,u
COc1cc(/C=N/NC(N)=O)cc([N+](=O)[O-])c1O,-30%[57.1 µM],u,50µM*,13%,u,-9%
COc1cc(/C=C/c2ccnc3ccccc23)ccc1N(C)C,x,4%,x,0%,x,u
C(#Cc1ccccc1)C[N+]1(CC#Cc2ccccc2)CCCC1,1%,0%,1%,24%,47%,1%
O=C1/C(=N\S(=O)(=O)c2cccs2)C([n+]2ccccc2)=C([O-])c2ccccc21,-3%[11.6 µM],11%,32µM*,30%,u,-6%
Cc1c(CC(=O)N[C@@H](C)C(=O)O)c(=O)oc2c(C)c3occ(-c4ccccc4)c3cc12,-23%,u,4%,u,-29%,-11%
SMILES,WRN inhibitor,Pol kappa inh,POLH inh,Pol iota inh,POLB inh,FEN1 inh
Cn1c(=O)c2[nH]c(NCCCN3CCOCC3)nc2n(C)c1=O,-2%,-4%,2%,5%,89µM*,2%
COc1cccc(NS(=O)(=O)c2ccc3[nH]cc(C(=O)NC4CCCCC4)c(=O)c3c2)c1,x,-32%,89µM*,u,u,-7%
CCOC(=O)c1sc(NC(=O)c2ccc(=O)[nH]c2)nc1C,-32%,6%,u,14%,14%,-2%
O=c1ncccn1[C@@H]1O[C@H](CO)[C@@H](O)[C@H]1O,x,7%[60.1 µM],x,x,x,x
O=[N+]([O-])c1ccc(O/N=[N+](\[O-])N2CCN(c3ccccc3)CC2)c([N+](=O)[O-])c1,x,-22%,x,u,x,-4%
NC(=O)CSc1nnc(-c2ccco2)n1-c1ccccc1,5%,-1%,-17%,-10%,-9%,14%
O=C(COC(=O)c1ccc(Cl)c(S(=O)(=O)N2CCOCC2)c1)NCc1ccco1,-7%,0%,-6%,-10%,x,1%
CCOC(=O)COc1c(Br)cc(C2NC(=O)NC(C)=C2C(C)=O)cc1OC (stereo not drawn),-18%[57.1 µM],u,22µM*,u,u,-9%
C[C@H]1c2cccc(O)c2C(O)=C2C(=O)C3(O)C(O)=C(C(N)=O)C(=O)[C@@H](N(C)C)[C@@H]3[C@@H](O)[C@@H]21 (stereo partly drawn),3%,1%,-8%,-13%,x,u
O=C(/C=C/c1ccccc1Cl)c1cccnc1,u,-1%,1%,40µM*,-5%,-14%
Cn1nnc2c(N3CCN(Cc4ccccc4)CC3)ncnc21,x,1%,x,-9%,x,11%
CCC(=O)O[C@H]1C(O[C@@H]2C(C)[C@H](O[C@H]3C[C@@](C)(OC)C(O)C(C)O3)C(C)C(=O)OC(CC)[C@@](C)(O)C(O)[C@H](C)C(=O)C(C)C[C@]2(C)O)OC(C)CC1N(C)C (stereo partly drawn),x,32µM*,x,x,x,x
Cc1cc(C)cc(NS(=O)(=O)c2ccc3[nH]cc(C(=O)N(C)Cc4ccccc4)c(=O)c3c2)c1,x,-7%,-8%,u,-23%,-20%
COc1cccc(C2c3[nH]c4ccccc4c3C[C@H]3C(=O)N(C4CC4)CC(=O)N23)c1 (stereo partly drawn),-1%,6%,u,32µM*,1%,17%
Cc1cc(C(=O)COc2ccccc2C(N)=O)c(C)n1C,6%,-6%,-11%,182%,4%,0%
Cc1ccccc1NC(=O)Cc1nc(COC(=O)c2ccc(S(C)(=O)=O)c([N+](=O)[O-])c2)cs1,-27%,-10%,22µM*,u,x,8%
O=C1N/C(=C/c2cccn2-c2ccccc2)C(=O)N1Cc1ccccc1F,u,-1%,-10%,11%,-4%,-1%
COc1ccc(/C=N/NC(=O)c2ccc(NC(C)=O)cc2)cc1COc1ccc(F)cc1F,-9%[11.6 µM],-55%,u,35µM*,35µM*,u
